Data reported in PubChem BioAssay AID624256 (NMMLSC, 2012).
Out of some 360,000 compounds screened, about 3,700 (1%) were called active. About 2% were inconclusive and are not listed.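 How the source made its calls: active means normalized GFP-positive differentiation at or above the plate's own cutoff, the solvent-only control mean plus 3 SD; inconclusive means no clear call, values can overlap the other calls; inactive means the rest.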 Only a selection was taken, and actives are over-represented in it overall.

Assay: induction of myeloid progenitor differentiation, primary screen, cell-based, flow cytometry, MLPCN library (AID 624256);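 on GFP+ MAC1+ double positive: cells exposed to compound for four days before flow analysis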;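 on normalized GFP-positive differentiation: cells exposed to compound for four days before flow analysis; 0% = DMSO wells and 100% = fulvestrant positive control at 5 µM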
Conditions: ER-HoxA9 myeloid progenitors, lysozyme-GFP differentiation, at 10 µM; GFP+ MAC1+ double positive: measured here: differentiation confirmed by MAC1 staining, stronger effect = higher value; normalized GFP-positive differentiation: stronger effect = higher value
For NCCCCC(C(=O)O)N(C(=O)OCc1ccccc1)C(=O)OCc1ccccc1 (stereo not drawn), the GFP+ MAC1+ double positive was 0.9% and the outcome was “inactive”.
With CCOC(=O)CNC(=O)c1nn(-c2cccc(OC)c2)c(=O)c2ccccc12 the GFP+ MAC1+ double positive was 0.7% and the outcome was “inactive”.
With CCCCOCCCNC(=O)C[C@@H]1C[C@@]2(C(=O)OCC)CCCC=C2N(CCC2=CCCCC2)C1=O the GFP+ MAC1+ double positive was 1.7% and the outcome was “inactive”.
In the case of COc1cc(-c2n[nH]c(=S)n2Cc2ccccc2)cc(OC)c1OC, the GFP+ MAC1+ double positive is reported as 22.5% and the normalized GFP-positive differentiation is reported as 297% (active).
With CCCCN(CC)CCNC(=O)c1[nH]c(C)c(C(C)=O)c1C the GFP+ MAC1+ double positive was 2.2% and the normalized GFP-positive differentiation was 13.8% (active).
In the case of COc1cc(OC)cc(-c2nc3ccccc3c(=O)n2NC(=O)c2cccnc2Cl)c1, the GFP+ MAC1+ double positive is reported as 0.9% and the outcome is reported as “inactive”.
With CNC(=S)NNC(=O)c1sccc1OCc1ccccc1 the GFP+ MAC1+ double positive was 2.8% and the normalized GFP-positive differentiation was 6.37% (active).
With Nc1ncnc2c1ncn2[C@@H]1O[C@H](C(=O)N2CCCN(Cc3ccccc3F)CC2)[C@@H](O)[C@H]1O the GFP+ MAC1+ double positive was 1.3% and the outcome was “inactive”.
With COC(=O)c1c(-c2ccc(C)cc2)csc1N the GFP+ MAC1+ double positive was 2% and the outcome was “inactive”.
For CC#CC[N+](C)(C)CCCCCC, the GFP+ MAC1+ double positive was 1.6% and the normalized GFP-positive differentiation was 19.3% (active).
With Cc1[nH]c(=O)c(C(=O)/C=C/c2ccccc2)c2c1CCCC2 the GFP+ MAC1+ double positive was 10.9% and the normalized GFP-positive differentiation was 31.7% (active).
For O=c1c(F)cn(C2CCCO2)c(=O)n1Cc1ccccc1Cl (stereo not drawn), the GFP+ MAC1+ double positive was 11.2% and the outcome was “inactive”.
In the case of O=C1C=CN2CCCC2CC1 (stereo not drawn), the GFP+ MAC1+ double positive is reported as 1.2% and the normalized GFP-positive differentiation is reported as 7.96% (active).
In the case of O=C(c1cc(-c2ccco2)nc2ccccc12)N(Cc1nnc(-c2ccc(Cl)cc2)o1)C1CC1, the GFP+ MAC1+ double positive is reported as 1.9% and the normalized GFP-positive differentiation is reported as 11.9% (active).
In the case of CCOC(=O)[C@]12CCCC=C1N(CCC1=CCCCC1)C(=O)[C@H](CC(=O)N1CCN(C(=O)c3ccco3)CC1)C2, the GFP+ MAC1+ double positive is reported as 2.3% and the outcome is reported as “inactive”.
For Cc1ccc(S(=O)(=O)NCCNC(C)c2ccc(Br)cc2)cc1 (stereo not drawn), the GFP+ MAC1+ double positive was 1% and the outcome was “inactive”.
For COc1ccccc1CNC(=O)c1cc(=O)c2ccccc2o1, the GFP+ MAC1+ double positive was 1% and the outcome was “inactive”.
In the case of CC(C)NC(=O)N1Cc2cc(C(=O)NCC(F)(F)F)nc(-c3cccc(-c4cc5ccccc5o4)c3)c2[C@@H]1CCO, the GFP+ MAC1+ double positive is reported as 1.5% and the outcome is reported as “inactive”.
In the case of CCOc1ccc2[nH]c(=S)sc2c1, the GFP+ MAC1+ double positive is reported as 0% and the outcome is reported as “inactive”.
In the case of CCOC(=O)c1c(-c2ccccc2)oc2ccc(OCC(=O)NN)cc12, the GFP+ MAC1+ double positive is reported as 1.9% and the normalized GFP-positive differentiation is reported as 26.6% (active).
For O=C(NCCN1CCOCC1)c1ccccc1N1C(=O)[C@@H]2Cc3c([nH]c4ccccc34)C(c3cccc(Cl)c3)N2C1=O (stereo partly drawn), the GFP+ MAC1+ double positive was 2.3% and the outcome was “inactive”.
With COc1ccc(NC(=O)/C(C#N)=C\c2cc(OC)c(OCc3ccc(C(=O)O)cc3)cc2Br)cc1 the GFP+ MAC1+ double positive was 0.2% and the outcome was “inactive”.
In the case of CCCc1nc(NCc2ccc3c(c2)OCO3)c2nnn(Cc3ccccc3Cl)c2n1, the GFP+ MAC1+ double positive is reported as 0.8% and the outcome is reported as “inactive”.
In the case of CN1OC[C@@H]2CN(S(=O)(=O)c3cccc4ccccc34)[C@H](c3ccc(N4CCCCC4)cc3)C[C@@H]21, the GFP+ MAC1+ double positive is reported as 0.8% and the outcome is reported as “inactive”.
With CC(C)NC(=O)C1(C)CCCCN1Cc1cccc(C(F)(F)F)c1 (stereo not drawn) the GFP+ MAC1+ double positive was 1.4% and the outcome was “inactive”.
For CC1CCCN(C(=O)Cn2c(=O)oc3cc(S(=O)(=O)N4CCCCC4C)ccc32)C1 (stereo not drawn), the GFP+ MAC1+ double positive was 2.1% and the outcome was “inactive”.
With Cc1noc(C)c1C(=O)N1CCC1(C)C(=O)NS(=O)(=O)c1ccc(C#N)cc1 (stereo not drawn) the GFP+ MAC1+ double positive was 1.2% and the outcome was “inactive”.
For Cc1cccc(C)c1NC(=O)C(c1ccc(C(F)(F)F)cc1)n1c(=O)c(-c2ccco2)nc2ccccc21 (stereo not drawn), the GFP+ MAC1+ double positive was 2.6% and the outcome was “inactive”.
In the case of Cc1ccc(NS(=O)(=O)c2cc3c(cc2Br)NC(=O)CO3)cc1C, the GFP+ MAC1+ double positive is reported as 2.1% and the outcome is reported as “inactive”.
For CCCCN(C=O)c1c(CC)nc2c(OCCC3CCCCC3)cccn12, the GFP+ MAC1+ double positive was 0.7% and the outcome was “inactive”.
With O=C(/C=C/c1ccc(OCc2c(F)cccc2Cl)cc1)N1CCOCC1 the GFP+ MAC1+ double positive was 32% and the normalized GFP-positive differentiation was 144% (active).
For CC1(C)OC(=O)C2=C(C[C@@H](C3CC3)O[C@H]2CCc2cccc(Cl)c2)O1, the GFP+ MAC1+ double positive was 0.7% and the outcome was “inactive”.
For O=C(O)COc1nsnc1N1CCOCC1, the GFP+ MAC1+ double positive was 0% and the outcome was “inactive”.
In the case of C=CCC[C@H](CCCCC)OC(=O)/C=C/[C@H](O)[C@@H](O)C[C@@H](O)CC=C, the GFP+ MAC1+ double positive is reported as 1.1% and the outcome is reported as “inactive”.
For COc1cc(C=C(OC(C)=O)c2ccc3c(c2)OCO3)cc(OC)c1OC, the GFP+ MAC1+ double positive was 0.8% and the outcome was “inactive”.
For COC(=O)C[C@H]1C=C[C@H](NC(=O)c2ccc(F)cc2)[C@@H](CO)O1, the GFP+ MAC1+ double positive was 3.2% and the outcome was “inactive”.
In the case of Nc1cc(=O)n(Cc2ccccc2)c(=O)n1Cc1ccccc1, the GFP+ MAC1+ double positive is reported as 1.4% and the outcome is reported as “inactive”.
In the case of COC(=O)c1ccc(-c2noc(CN(Cc3ccccn3)CC3CCCO3)n2)cc1 (stereo not drawn), the GFP+ MAC1+ double positive is reported as 0.3% and the outcome is reported as “inactive”.
With CC1=C(C(=O)N2CCOCC2)CC(CC(=O)NCc2cccs2)C(=O)N1CCCN1CCCC1=O (stereo not drawn) the GFP+ MAC1+ double positive was 1.4% and the outcome was “inactive”.
With O[C@@H]1C[C@H](c2ccccc2)N(Cc2cccs2)C[C@H]1n1cc(C2CC2)nn1 the GFP+ MAC1+ double positive was 0.6% and the outcome was “inactive”.
For CC1=C(C(N)=O)C(c2ccc(F)cc2)n2nc(CCCO)nc2N1 (stereo not drawn), the GFP+ MAC1+ double positive was 1% and the outcome was “inactive”.
For CCCNC(=O)C1(C)CCN(C(=O)c2cc(F)ccc2C)C1 (stereo not drawn), the GFP+ MAC1+ double positive was 1.2% and the outcome was “inactive”.
In the case of CN1C(=O)c2cccc3c(N)ccc(c23)C1=O, the GFP+ MAC1+ double positive is reported as 1.9% and the normalized GFP-positive differentiation is reported as 96.2% (active).
In the case of C=CCC[C@@H](CCCCC)OC(=O)/C=C/[C@@H](O)[C@H](O)C[C@H](O)CC=C, the GFP+ MAC1+ double positive is reported as 0.4% and the outcome is reported as “inactive”.
For CC1(C(=O)NS(=O)(=O)Cc2cccc(Cl)c2)CCN1C(=O)Cc1ccccc1 (stereo not drawn), the GFP+ MAC1+ double positive was 1.3% and the outcome was “inactive”.
In the case of Cc1nc2cc(NC(=O)Nc3cccc(F)c3)ccc2n1C, the GFP+ MAC1+ double positive is reported as 0.6% and the outcome is reported as “inactive”.
For O=S1(=O)CC(N2CCN(CCO)CC2)CN1Cc1cn(Cc2cccc(Cl)c2)nn1 (stereo not drawn), the GFP+ MAC1+ double positive was 1.8% and the outcome was “inactive”.
With CCN(CC)c1ccc([N+](=O)[O-])cc1C(=O)O the GFP+ MAC1+ double positive was 0.9% and the outcome was “inactive”.
In the case of c1ccc(C[C@H]2CNCCN2CCC23CC4CC(CC(C4)C2)C3)cc1, the GFP+ MAC1+ double positive is reported as 4% and the normalized GFP-positive differentiation is reported as 18.5% (active).
With COc1ccc(C(O)C(O)(C(=O)OC(C)C)c2ccc(C)cc2)cc1 (stereo not drawn) the GFP+ MAC1+ double positive was 2.5% and the outcome was “inactive”.
For CCCCC[C@@H]1C=C(C(=O)OCC)[C@H](c2ccccc2)N1S(=O)(=O)c1ccc(C)cc1, the GFP+ MAC1+ double positive was 0.5% and the outcome was “inactive”.
With CC(C)CC(COCc1ccc(Cl)cc1)N1CCN(C(=O)c2ccc(C(F)(F)F)cc2)CCC1=O (stereo not drawn) the GFP+ MAC1+ double positive was 5.1% and the normalized GFP-positive differentiation was 7.54% (active).
In the case of COc1ccc(S(=O)(=O)N2CCOCC2)cc1NC(=O)COc1ccccc1, the GFP+ MAC1+ double positive is reported as 0.8% and the outcome is reported as “inactive”.
In the case of Cc1ccc(S(=O)(=O)N2CCN(c3ccccc3)CC2)cc1C, the GFP+ MAC1+ double positive is reported as 0.5% and the outcome is reported as “inactive”.
